Reference: article PMC5540273 (PLoS ONE, 2017)

How the values were obtained:
Details in all cases: concentration: 1 μM, replicates: in singlicate; n = 1
GRK1 = system: GRK1
GRK2 = system: T1, GRK2
T1 construct: gene ADRBK1

GRK3 = system: T2, GRK3
T2 construct: gene ADRBK2

GRK4 = system: GRK4
GRK7 = system: GRK7
GSK3A = system: GSK3A
GSK3B = system: GSK3B
HASPIN = system: T3, HASPIN
T3 construct: gene GSG2

HCK = system: HCK
HIPK1 = system: HIPK1
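Note: KINOMEscan kinase panel screen.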

Row | Compound | %Inh (GRK1) [%] | %Inh (GRK2) [%] | %Inh (GRK3) [%] | %Inh (GRK4) [%] | %Inh (GRK7) [%] | %Inh (GSK3A) [%] | %Inh (GSK3B) [%] | %Inh (HASPIN) [%] | %Inh (HCK) [%] | %Inh (HIPK1) [%]
1 | CN1CCC(n2cnc(-c3ccc(F)cc3)c2-c2ccnc(NC3CCNCC3)n2)CC1 [SB-229482] | 11 | 33 | 1 | 26 | 29 | 0 | 17 | 16 | 3 | 32
2 | C[C@H]1CC[C@@H](C(=O)Nc2ccccc2)CN1c1cc(-c2ccc3c(N)n[nH]c3c2)nc(N)n1 [GSK2283293] | 0 | 0 | 31 | 25 | 0 | 0 | 0 | 0 | 3 | 22
3 | O=C(c1ccc(-c2cc(-c3c[nH]nc3-c3ccccn3)ccn2)cc1)N1CCCC1 [GW792479] | 21 | 0 | 0 | 0 | 0 | 14 | 0 | 2 | 12 | 42
4 | CCn1c(-c2ccncc2)nc2cnccc21 [SB-735216] | 11 | 4 | 63 | 45 | 24 | 9 | 30 | 57 | 7 | 10
5 | OCCOCCn1ccc2ncnc(Nc3ccc(Oc4cccc(Cl)c4)c(Cl)c3)c21 | 9 | 0 | 0 | 0 | 0 | 9 | 0 | 0 | 9 | 16
6 | Fc1cccc(COc2ccc(Nc3ncnc4nn5ccccc5c34)cc2Cl)c1 [GW689066] | 0 | 0 | 30 | 0 | 0 | 0 | 0 | 63 | 0 | 0
7 | COC(=O)c1cccc(NC(=O)NCCNc2ccnc(Nc3ccc(F)cc3)n2)c1 [GSK1379883] | 0 | 0 | 17 | 2 | 0 | 19 | 0 | 37 | 0 | 0
8 | COc1ccc(Nc2nccc(N3CCC(NC(=O)c4cccc(NC(C)=O)c4)C3)n2)cc1 (stereo not shown) [GSK1379732] | 0 | 2 | 49 | 0 | 0 | 4 | 0 | 46 | 0 | 0
9 | Cc1cc(N2CCC(NS(=O)(=O)c3ccc(F)cc3)CC2)nc(Nc2cccc(C#N)c2)n1.O=C(O)C(F)(F)F [GSK1653537] | 0 | 0 | 16 | 22 | 0 | 0 | 0 | 0 | 0 | 0
10 | Cl.Cl.c1ccc(-c2cc3ccncc3cc2OC2CCNCC2)cc1 [GSK1122999] | 0 | 0 | 0 | 9 | 10 | 21 | 18 | 89 | 0 | 5
11 | CS(=O)(=O)CCNCc1nc(-c2ccc3ncnc(Nc4ccc(OCc5cccc(F)c5)c(Cl)c4)c3c2)cs1.Cl [GW583340] | 0 | 0 | 28 | 0 | 0 | 0 | 1 | 0 | 0 | 0
12 | CNc1nccc(-c2c(-c3ccc(F)cc3)ncn2CCCN2CCOCC2)n1 [SB-222516] | 22 | 0 | 23 | 0 | 0 | 0 | 14 | 8 | 0 | 0
13 | C[C@@H]1CCN(C(=O)CO)C[C@@H]1N(C)c1ncnc2[nH]ccc12 | 16 | 17 | 22 | 0 | 25 | 0 | 0 | 8 | 25 | 15
14 | CC(C)(C)c1ccc(-n2cnc3c(N)ncnc32)cc1 [SKF-97263] | 3 | 0 | 0 | 24 | 0 | 31 | 4 | 64 | 13 | 19
15 | Fc1ccc(Nc2nccc(-c3c(-c4ccc(Cl)cc4)nn4ncccc34)n2)cc1F [GW829058] | 22 | 11 | 18 | 21 | 35 | 0 | 31 | 37 | 15 | 33
16 | CCCc1ccc(S(=O)(=O)NC2CCN(c3ccnc(Nc4ccc(OC)cc4)n3)C2)cc1 (stereo not shown) [GSK1379737] | 0 | 0 | 67 | 0 | 0 | 7 | 8 | 14 | 0 | 0
17 | FC(F)(F)c1ccc(-c2nn3ncccc3c2-c2ccnc(Nc3cccc(C(F)(F)F)c3)n2)cc1 [GW828205] | 11 | 0 | 0 | 25 | 0 | 1 | 10 | 0 | 10 | 39

Row | Compound | %Inh (GRK1) [%] | %Inh (GRK2) [%] | %Inh (GRK3) [%] | %Inh (GRK4) [%] | %Inh (GRK7) [%] | %Inh (GSK3A) [%] | %Inh (GSK3B) [%] | %Inh (HASPIN) [%] | %Inh (HCK) [%] | %Inh (HIPK1) [%]
18 | Clc1ccc(-c2cc(-c3c[nH]nc3-c3ccccn3)ccn2)cc1 [GW681251] | 43 | 0 | 11 | 0 | 0 | 7 | 32 | 0 | 0 | 7
19 | O=c1cc(N2CCOCC2)nc2n(Cc3cccc(Cl)c3)ccn12 [GSK2296823] | 15 | 0 | 12 | 47 | 0 | 28 | 7 | 0 | 0 | 12
20 | O=C(CCO)NCCn1ccc2ncnc(Nc3ccc(Oc4cccc(C(F)(F)F)c4)c(Cl)c3)c21 | 13 | 0 | 0 | 0 | 0 | 6 | 0 | 0 | 36 | 19
21 | N#Cc1ccc(Oc2ccc(Nc3ncnc4cc[nH]c34)cc2Cl)cc1 | 27 | 0 | 7 | 12 | 14 | 19 | 0 | 0 | 21 | 32
22 | Cc1ccc(C)c(NC(=O)NCCNc2ccnc(Nc3ccc(F)cc3)n2)c1 [GSK1379878] | 0 | 0 | 17 | 0 | 0 | 3 | 0 | 4 | 0 | 0
23 | Cl.c1ccc(Cn2ccc3cc(Nc4ncnc5ccccc45)ccc32)cc1 [GW275568] | 9 | 0 | 0 | 0 | 0 | 11 | 7 | 1 | 0 | 3
24 | c1ccc(-c2ccc3c(-c4ccnc(Nc5ccc6c(c5)OCCO6)n4)cnn3n2)cc1 [GW818941] | 0 | 7 | 0 | 11 | 0 | 12 | 0 | 0 | 16 | 0
25 | Cl.Fc1ccccc1COc1ccc(Nc2ncnc3ccc(-c4nnc(C(F)(F)F)o4)cc23)cc1Cl [GW424170] | 0 | 0 | 0 | 0 | 0 | 17 | 0 | 0 | 0 | 1
26 | O=C(NCCCN1CCCC1=O)c1cnc(NCc2cc(Cl)ccc2Cl)nc1NC1CCNCC1 | 33 | 2 | 22 | 0 | 68 | 0 | 0 | 0 | 3 | 5
27 | Nc1nccc2scc(-c3ccc4c(c3)CCN4C(=O)Cc3cc(F)ccc3F)c12 [GSK2587663] | 0 | 0 | 40 | 0 | 0 | 17 | 1 | 0 | 0 | 0
28 | Cn1ccc2ncnc(Oc3ccc(NC(=O)Nc4cccnc4)c(Cl)c3)c21 | 13 | 0 | 0 | 1 | 14 | 0 | 3 | 0 | 8 | 13
29 | CNc1nccc(-c2c(-c3ccc(F)cc3)ncn2C2CCN(C)CC2)n1 [SB-222903] | 0 | 90 | 0 | 0 | 0 | 3 | 0 | 6 | 26 | 10
30 | Clc1cccc(-c2nc(Nc3ccncc3)c3ccccc3n2)c1 [GW873004] | 10 | 0 | 0 | 0 | 0 | 0 | 0 | 50 | 26 | 43
31 | Cl.O=S(=O)(c1cccc(F)c1)c1ccc(Nc2ncnc3cc(Br)sc23)cc1Cl [GSK306886] | 4 | 0 | 0 | 0 | 0 | 21 | 31 | 0 | 0 | 0
32 | COc1ccc(Nc2nccc(N3CCC(NC(=O)Nc4ccc5c(c4)OCO5)C3)n2)cc1 (stereo not shown) [GSK1379745] | 13 | 0 | 20 | 15 | 0 | 0 | 7 | 13 | 0 | 0
33 | Fc1cccc(COc2ccc(Nc3ncnc4sc(-c5ccc[nH]5)cc34)cc2Cl)c1 [GW707818] | 0 | 0 | 0 | 0 | 0 | 22 | 3 | 0 | 0 | 0
34 | COc1ccc(NC(=O)Nc2ccc(C)c(-c3ccc(C(=O)Nc4ccncc4)cc3)c2)cc1 [GSK1398475] | 0 | 0 | 11 | 0 | 0 | 15 | 7 | 0 | 0 | 0
